Experimental data taken from PubChem BioAssay (EPA / NIEHS).
Records with an inconclusive call do not appear. Activity calls are given as the source filed them. Rule for the calls, unless noted: active = hit-call score of the fitted dose curve at least 0.9, where 1 is the maximum; inactive = score below 0.9.

Read-out: not listed separately
Experiment: CEETOX_H295R_OHPREG_noMTC: CeeTox H295R High-throughput Steroidogenesis Assay for OH-Pregnenolone (OHPREG), maximum tolerated concentration (MTC) filtered results only (AID 2283912)
Conditions: actives raise or lower the signal
Procedure, shortened: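 Readout is HPLC-MS/MS quantification of 17alpha-hydroxypregnenolone released by forskolin-stimulated H295R cells over 48 h of chemical exposure, DMSO as baseline.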

SMILES	outcome	AC50
O=C(O)c1ccccc1C(=O)OCc1ccccc1	inactive	
CC(C)(O)c1ccc(CNC(=O)c2cccnc2Oc2ccc3nonc3c2)cc1	inactive	
CCCCCCCCOc1ccc(C(=O)c2ccccc2)c(O)c1		30.9 µM (active)
CCCCCc1ccc(N)cc1	inactive	
c1ccc(C[n+]2cccc3ccccc32)cc1	inactive	

Read-out: not listed separately
Experiment: CEETOX_H295R_OHPROG_noMTC: CeeTox H295R High-throughput Steroidogenesis Assay for OH-Progesterone (OHPROG), maximum tolerated concentration (MTC) filtered results only (AID 2283914)
Conditions: actives raise or lower the signal
Procedure, shortened: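 Analysis uses all tested concentrations, without maximum-tolerated-concentration screening by MTT. H295R cells, forskolin-primed (10 uM, 48 h), receive chemical for 48 h; hormone in medium measured by HPLC-MS/MS, with bidirectional curve fitting against DMSO.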

SMILES	outcome	AC50
O=C(O)c1ccccc1C(=O)OCc1ccccc1	inactive	
CC(C)(O)c1ccc(CNC(=O)c2cccnc2Oc2ccc3nonc3c2)cc1	inactive	
CCCCCCCCOc1ccc(C(=O)c2ccccc2)c(O)c1		27.4 µM (active)
CCCCCc1ccc(N)cc1		12.4 µM (active)
c1ccc(C[n+]2cccc3ccccc32)cc1	inactive	

Read-out: not listed separately
Experiment: CEETOX_H295R_CORTISOL_noMTC: CeeTox H295R High-throughput Steroidogenesis Assay for Cortisol, maximum tolerated concentration (MTC) filtered results only (AID 2283916)
Conditions: actives raise or lower the signal
Procedure, shortened: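 H295R adrenal cells were pre-stimulated 48 h with 10 uM forskolin, then exposed 48 h to test chemical in 0.1% DMSO. Medium cortisol was measured by MTBE extraction and HPLC-MS/MS; bidirectional fit versus DMSO, concentrations not MTC-filtered.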

SMILES	outcome	AC50
O=C(O)c1ccccc1C(=O)OCc1ccccc1	inactive	
CC(C)(O)c1ccc(CNC(=O)c2cccnc2Oc2ccc3nonc3c2)cc1		61.8 µM (active)
c1ccc(C[n+]2cccc3ccccc32)cc1	inactive	
CC/C(=C(/CC)c1ccc(O)cc1)c1ccc(O)cc1		34.8 µM (active)

Read-out: not listed separately
Experiment: CEETOX_H295R_CORTIC_noMTC: CeeTox H295R High-throughput Steroidogenesis Assay for Corticosterone (CORTIC), maximum tolerated concentration (MTC) filtered results only (AID 2283917)
Conditions: actives raise or lower the signal
Procedure, shortened: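 Forskolin-stimulated (10 uM, 48 h) H295R cells are dosed 48 h with chemical in DMSO (0.1% final); corticosterone change is quantified by HPLC-MS/MS and fitted bidirectionally against DMSO, unfiltered for MTT-derived MTC.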

SMILES	outcome	AC50
O=C(O)c1ccccc1C(=O)OCc1ccccc1	inactive	
CC(C)(O)c1ccc(CNC(=O)c2cccnc2Oc2ccc3nonc3c2)cc1	inactive	
c1ccc(C[n+]2cccc3ccccc32)cc1	inactive	
CC/C(=C(/CC)c1ccc(O)cc1)c1ccc(O)cc1		35.4 µM (active)

Read-out: not listed separately
Experiment: CEETOX_H295R_DOC_noMTC: CeeTox H295R High-throughput Steroidogenesis Assay for DOC, maximum tolerated concentration (MTC) filtered results only (AID 2283918)
Conditions: actives raise or lower the signal
Procedure, shortened: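 H295R cells prestimulated 48 h with 10 uM forskolin, then exposed 48 h to test chemical (0.1% DMSO final). Medium 11-deoxycorticosterone extracted with MTBE, quantified by HPLC-MS/MS; bidirectional fit versus DMSO, concentrations not MTC-filtered.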

SMILES	outcome	AC50
O=C(O)c1ccccc1C(=O)OCc1ccccc1	inactive	
CC(C)(O)c1ccc(CNC(=O)c2cccnc2Oc2ccc3nonc3c2)cc1		0.0934 µM (active)
c1ccc(C[n+]2cccc3ccccc32)cc1	inactive	
CC/C(=C(/CC)c1ccc(O)cc1)c1ccc(O)cc1		84.6 µM (active)

Read-out: not listed separately
Experiment: CEETOX_H295R_ESTRADIOL_noMTC: CeeTox H295R High-throughput Steroidogenesis Assay for Estradiol, maximum tolerated concentration (MTC) filtered results only (AID 2283919)
Conditions: actives raise or lower the signal
Procedure, shortened: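 Readout: dansyl-derivatized estradiol quantified by LC-MS/MS in medium from H295R cells dosed 48 h (0.1% DMSO) following 48 h forskolin (10 uM) prestimulation. Gain or loss of signal fitted against DMSO; no MTC filtering applied.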

SMILES	AC50	outcome
CC(C)(O)c1ccc(CNC(=O)c2cccnc2Oc2ccc3nonc3c2)cc1	0.0671 µM (active)	
CCCCCc1ccc(N)cc1		inactive
c1ccc(C[n+]2cccc3ccccc32)cc1		inactive

Read-out: not listed separately
Experiment: CEETOX_H295R_PROG_noMTC: CeeTox H295R High-throughput Steroidogenesis Assay for Progesterone (PROG), maximum tolerated concentration (MTC) filtered results only (AID 2283920)
Conditions: actives raise or lower the signal
Procedure, shortened: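 Progesterone synthesis in the human adrenal line H295R is measured by HPLC-MS/MS after 48 h chemical exposure following 48 h forskolin (10 uM) stimulation. Activity in either direction is fitted relative to DMSO.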

SMILES	outcome	AC50
O=C(O)c1ccccc1C(=O)OCc1ccccc1	inactive	
CC(C)(O)c1ccc(CNC(=O)c2cccnc2Oc2ccc3nonc3c2)cc1	inactive	
CCCCCCCCOc1ccc(C(=O)c2ccccc2)c(O)c1		30.1 µM (active)
CCCCCc1ccc(N)cc1		13.9 µM (active)
c1ccc(C[n+]2cccc3ccccc32)cc1	inactive	
CC/C(=C(/CC)c1ccc(O)cc1)c1ccc(O)cc1	inactive	

Read-out: not listed separately
Experiment: CEETOX_H295R_ESTRONE_noMTC: CeeTox H295R High-throughput Steroidogenesis Assay for Estrone, maximum tolerated concentration (MTC) filtered results only (AID 2283921)
Conditions: actives raise or lower the signal
Procedure, shortened: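 Estrone in spent medium, quantified by tandem MS following dansyl chloride derivatization, after 48 h chemical exposure (0.1% DMSO) of forskolin-prestimulated (10 uM, 48 h) H295R cells; concentrations not MTC-filtered, bidirectional fit against DMSO.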

SMILES	AC50	outcome
CC(C)(O)c1ccc(CNC(=O)c2cccnc2Oc2ccc3nonc3c2)cc1	0.0407 µM (active)	
CCCCCc1ccc(N)cc1		inactive
c1ccc(C[n+]2cccc3ccccc32)cc1		inactive

Target: PGR (gene 5241) (UniProt P06401)
Experiment: TOX21_PR_BLA_Followup_Antagonist_ratio: Tox21 HEK293 Progesterone Receptor (PR) Antagonism Beta-lactamase Follow-Up Assay, Ratio (AID 2283934; active = hit-call score of the fitted dose curve at least 0.9, where 1 is the maximum;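 note: PR-UAS-bla HEK293T cells stimulated with 1 nM R5020 agonist for 16 hr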)
Conditions: not given
Procedure, shortened: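 Measured in PR-UAS-bla HEK293T cells co-treated with compound and 1 nM promegestone for 16 hr; beta-lactamase ratio read after 2 h FRET substrate loading, with parallel CellTiter-Glo cytotoxicity.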

PGR (gene 5241), sequence (P06401 whole entry, looked up): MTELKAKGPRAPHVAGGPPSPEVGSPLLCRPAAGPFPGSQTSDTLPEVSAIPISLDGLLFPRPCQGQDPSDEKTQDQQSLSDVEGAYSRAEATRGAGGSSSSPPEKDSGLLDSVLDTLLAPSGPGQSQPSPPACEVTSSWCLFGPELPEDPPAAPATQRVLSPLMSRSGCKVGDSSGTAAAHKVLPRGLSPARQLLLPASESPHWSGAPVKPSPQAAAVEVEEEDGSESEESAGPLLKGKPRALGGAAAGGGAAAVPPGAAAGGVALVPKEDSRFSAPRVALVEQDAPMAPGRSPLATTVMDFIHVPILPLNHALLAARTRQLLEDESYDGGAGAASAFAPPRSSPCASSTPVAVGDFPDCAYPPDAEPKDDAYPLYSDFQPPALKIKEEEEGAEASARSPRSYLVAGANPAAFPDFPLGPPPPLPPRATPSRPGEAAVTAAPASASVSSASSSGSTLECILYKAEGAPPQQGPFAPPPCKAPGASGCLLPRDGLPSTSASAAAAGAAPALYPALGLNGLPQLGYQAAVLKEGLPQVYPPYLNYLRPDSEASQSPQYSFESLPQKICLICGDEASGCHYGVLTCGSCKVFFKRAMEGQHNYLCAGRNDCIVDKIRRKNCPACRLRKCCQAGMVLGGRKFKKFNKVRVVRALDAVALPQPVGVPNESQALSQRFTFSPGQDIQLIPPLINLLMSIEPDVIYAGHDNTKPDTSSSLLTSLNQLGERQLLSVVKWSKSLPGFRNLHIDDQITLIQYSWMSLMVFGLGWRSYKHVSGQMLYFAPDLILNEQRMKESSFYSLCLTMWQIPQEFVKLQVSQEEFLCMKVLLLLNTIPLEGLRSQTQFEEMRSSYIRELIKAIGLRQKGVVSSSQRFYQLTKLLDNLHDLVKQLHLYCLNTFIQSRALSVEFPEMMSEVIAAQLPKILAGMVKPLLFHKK

SMILES	AC50
Cc1ccc2oc(CN(Cc3ccccc3)C(=O)Nc3c(F)cc(F)cc3F)c(-c3ccc(Cl)cc3)c2c1	1.95 µM (active)
C[C@]12CC[C@@H]3c4ccc(O)cc4CC[C@H]3[C@@H]1CCC2=O	1.42 µM (active)
O=C(O)Cc1cc(I)c(Oc2ccc(O)c(I)c2)c(I)c1	21.5 µM (active)

System: not listed separately
Experiment: TOX21_PR_BLA_Followup_Agonist_viability: Viability Assessment in the Tox21 HEK293 Progesterone Receptor (PR) Agonism Beta-lactamase Follow-Up Assay (AID 2283935; active = hit-call score of the fitted dose curve at least 0.9, where 1 is the maximum;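 note: signal loss means lower viability so actives are cytotoxic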)
Conditions: not given
Procedure, shortened: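 Viability is read as CellTiter-Glo luminescence, where loss of signal indicates cytotoxicity. The cells are PR-UAS-bla HEK293T given compounds for 16 hr at 37C and 5% CO2, in the same wells used for the bla readout.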

SMILES	outcome
Cc1ccc2oc(CN(Cc3ccccc3)C(=O)Nc3c(F)cc(F)cc3F)c(-c3ccc(Cl)cc3)c2c1	inactive
C[C@]12CC[C@@H]3c4ccc(O)cc4CC[C@H]3[C@@H]1CCC2=O	inactive
O=C(O)Cc1cc(I)c(Oc2ccc(O)c(I)c2)c(I)c1	inactive

System: not listed separately
Experiment: TOX21_PR_LUC_Followup_Agonist_viability: Viability Assessment in the Tox21 HEK293 Progesterone Receptor (PR) Agonism Luciferase Follow-Up Assay (AID 2283941; active = hit-call score of the fitted dose curve at least 0.9, where 1 is the maximum;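 note: loss of signal means cytotoxicity so actives lower viability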)
Conditions: not given
Procedure, shortened: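 Seeding: HEK293-PR-A-luc, 3,000 cells/well, 5 h at 37C. Treatment: compound in DMSO, 16 h, 37C. Read: CellTiter-Glo ATP luminescence, signal loss taken as lower viability.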

SMILES	outcome
Cc1ccc2oc(CN(Cc3ccccc3)C(=O)Nc3c(F)cc(F)cc3F)c(-c3ccc(Cl)cc3)c2c1	inactive
C[C@]12CC[C@@H]3c4ccc(O)cc4CC[C@H]3[C@@H]1CCC2=O	inactive
O=C(O)Cc1cc(I)c(Oc2ccc(O)c(I)c2)c(I)c1	inactive
